Compounds without any hit were thinned out: in the full panel of roughly 83,000, 20% have a hit.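 Interpretation: 100, growth as untreated; towards 0, rising growth inhibition; 0, no net growth; 0 to -100, cell death. Compounds scoring below 10 were considered active.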 Values without a mark were called inactive. Activity calls are given as the source filed them.
system: HL-60(TB) leukemia; experiment: NCI-60 one-dose screen, 48 h (100 = growth as untreated, 0 = no growth, -100 = all killed); details: 10 µM unless noted

**Q.** For `CCc1ccc(SC2c3cc(OC)ccc3Oc3nc(N)c(C#N)c(N)c32)cc1` (stereo not given), which growth is on record?
**A.** -77.8% (active)

**Q.** Which growth does the source give for `Cn1cc(-c2cc(N)n3nc(-c4c[nH]c5ccc(F)cc45)cc3n2)c2cccnc21` here?
**A.** -54% (active)

**Q.** With `O=C1Nc2ccc(Cl)cc2/C1=C/c1ccc(OCc2ccc(Br)cc2F)cc1` as the compound, how does the growth read?
**A.** 83.2%

**Q.** `COc1ccc(C(=O)C[n+]2cccc3c4ccccc4ccc32)cc1` was tested. Which growth did it give?
**A.** 22%

**Q.** Which growth does the source give for `C#CCN(C)CCCOc1ccc(N(C)C(=O)c2cc(C(C)C)c(O)cc2O)cc1Cl` here?
**A.** -40.7% (active)

**Q.** With `COc1ccc(Nc2nnc(-c3c[nH]c4ccccc34)o2)cc1` as the compound, how does the growth read?
**A.** 29.8%

**Q.** For `CC1=C(C(=O)OCc2ccccc2)C(c2ccc(N(C)C)cc2)n2c(nc3ccccc32)N1` (stereo not given), which growth is on record?
**A.** 73.7%

**Q.** For `CONC[C@]1(C)C=C2C(=O)[C@](C)(O)C3(CC3)C(C)=C2[C@H]1O`, which growth is on record?
**A.** -29.3% (active)

**Q.** How did the growth turn out when `CN1C(=O)/C(=C/c2ccco2)S/C1=N/c1nccs1` was run?
**A.** 102%

**Q.** Which growth does the source give for `CC(=O)OC[C@@]1(C)C2CC[C@]3(C)C(CC=C4C5CC(C)(C)CC[C@]5(C(=O)Nc5ccc(C)cc5)CC[C@]43C)[C@@]2(C)C[C@@H](OC(C)=O)[C@@H]1OC(C)=O` (stereo not given in full) here?
**A.** 31.6%

**Q.** `CC(/C=C1\SC(=S)N(CCCC(=O)NC(CC(C)C)C(=O)O)C1=O)=C\c1ccccc1` (stereo not given) was tested. Which growth did it give?
**A.** 63.4%

**Q.** `Cc1ccc(C(C)C)cc1Oc1cccc(-c2c(-c3ccc(C(F)(F)F)cc3)ncn2C2CCNCC2)n1` was tested. Which growth did it give?
**A.** -83.1% (active)

**Q.** How did the growth turn out when `CCN(CC)c1ccnc(CNCCSC(c2ccccc2)(c2ccccc2)c2ccc(OC)cc2)c1` was run?
**A.** -34.3% (active)

**Q.** For `O=C(CSc1nnc(-c2ccc3nc(-c4ccccc4)[nH]c3c2)o1)Nc1ccc(Cl)cc1`, which growth is on record?
**A.** 46.7%

**Q.** How did the growth turn out when `CCCCOc1ccc(Nc2nc3ccccc3nc2Nc2ccc(OCCCC)cc2)cc1` was run?
**A.** 79.7%

**Q.** With `O=C(N/N=C/c1occc1Br)c1[nH]c2ccc(Br)cc2c1-c1ccccc1` as the compound, how does the growth read?
**A.** -34.2% (active)

**Q.** How did the growth turn out when `Fc1ccc(F)c(CNc2nc(SCCN3CCOCC3)nc3c2cnn3CC(Cl)c2ccc(Br)cc2)c1` (stereo not given) was run?
**A.** -12.3% (active)

**Q.** With `COc1cc(CNC(=O)C[C@H](C)CCC=C(C)C)ccc1OCc1cn(-c2ccccc2Cl)nn1` as the compound, how does the growth read?
**A.** 41.1%

**Q.** `COc1cccc(/C=C/c2nc3ccccc3c(=O)n2CC(=O)Nc2ccc(Cl)cc2)c1` was tested. Which growth did it give?
**A.** 115%

**Q.** Which growth does the source give for `O=C(CSc1ccc(-c2ccc(Cl)cc2)nn1)Nc1ccc(Cl)c(C(F)(F)F)c1` here?
**A.** 32.7%

**Q.** `O=C(N/N=C/c1ccc(-c2cccc([N+](=O)[O-])c2)o1)c1[nH]c2ccc(Br)cc2c1-c1ccccc1` was tested. Which growth did it give?
**A.** -36.5% (active)

**Q.** Which growth does the source give for `C=C1CCC2C3(C)COC(c4cccc(F)c4)OC3CCC2(C)C1CC(O)C1=CCOC1=O` (stereo not given) here?
**A.** 66.7%

**Q.** How did the growth turn out when `COC(=O)c1c(C(=O)OC)c2n(c1C)[C@@H]([C@@H](C)[C@H]1CC[C@H]3[C@@H]4CCC5=CC(=O)CC[C@]5(C)[C@H]4CC[C@]13C)SC2` was run?
**A.** 7% (active)

**Q.** `O=C1CCCc2cc(OCC(=O)N3CCCCC3)ccc2N1` was tested. Which growth did it give?
**A.** 91.9%

**Q.** How did the growth turn out when `Cc1ncsc1-c1ccc(CNC(=O)[C@@H]2C[C@@H](O)CN2C(=O)[C@@H](NC(=O)C2(F)CC2)C(C)(C)C)c(OCCOCCOCCOCCOc2nc(Nc3cc(S(C)(=O)=O)ccc3N[C@@H](c3cccc4c3OC(F)(F)O4)c3ncccc3Cl)nc(N3CCNCC3)n2)c1` was run?
**A.** 72%

**Q.** `Cn1cc(-c2nc(N)nnc2-c2c[nH]c3ccc(F)cc23)c2cc(Br)cnc21` was tested. Which growth did it give?
**A.** -34% (active)

**Q.** `CN1CCc2c(sc3ncnc(N/N=C/c4cn(-c5ccccc5)nc4-c4ccc(Br)cc4)c23)C1` was tested. Which growth did it give?
**A.** -4.94% (active)

**Q.** How did the growth turn out when `C#CCOc1cc(N(CC)CC)ccc1C(C(=O)NC(C)(C)C)N(C(=O)C1CCc2cc(F)ccc2O1)c1ccccc1Br` (stereo not given) was run?
**A.** 21.7%

**Q.** `COc1ccc(-c2ccc(SCC(=O)Nc3ccc(S(N)(=O)=O)cc3Br)nn2)cc1` was tested. Which growth did it give?
**A.** 94.9%

**Q.** `O=C(c1ccccc1)c1ccc2nc(-c3ccc(F)cc3)[nH]c2c1` was tested. Which growth did it give?
**A.** 36.1%

**Q.** With `O=C(C1=CNC(=S)NC1c1ccc(O)cc1)c1cc2ccccc2oc1=O` (stereo not given) as the compound, how does the growth read?
**A.** 79.5%

**Q.** For `COc1ccc2c(c1)N=c1c-2cc2c(O)[nH]c(=S)n2c1=O`, which growth is on record?
**A.** -13.3% (active)

**Q.** Which growth does the source give for `Cc1ccc(NC(=O)[C@]23CCC(C)(C)CC2C2=CCC4[C@@]5(C)C[C@@H](O)[C@H](O)[C@@](C)(CO)C5CC[C@@]4(C)[C@]2(C)CC3)cc1` (stereo not given in full) here?
**A.** -15.4% (active)

**Q.** How did the growth turn out when `COc1cc2oc(-c3cccc(C(=O)Nc4ccc(Cl)cc4)c3)cc(=O)c2c(OCCNC(=O)[C@H](CCC(=O)OC(C)(C)C)NC(=O)OC(C)(C)C)c1OC` was run?
**A.** 101%

**Q.** `CC1(c2ccccc2)NC(=O)N(CC(=O)Nc2ccc(C(=O)/C=C/C=C/c3ccccc3)cc2)C1=O` (stereo not given) was tested. Which growth did it give?
**A.** 36.8%

**Q.** How did the growth turn out when `ClC(Cn1ncc2c(Nc3cccc(Br)c3)nc(SCCN3CCOCC3)nc21)c1ccc(Br)cc1` (stereo not given) was run?
**A.** -31.9% (active)

**Q.** For `CCOc1ccccc1[C@H]1C(C(=O)c2ccc(Cl)cc2)C2(N[C@@H]1c1ccccc1)C(=O)Nc1ccc(Cl)cc12` (stereo not given in full), which growth is on record?
**A.** 18.2%

**Q.** `CCOC(=O)C1=C(N)N(c2ccc(C)cc2)C2=C(C(=O)CC(C)(C)C2)C1c1ccccc1OC` (stereo not given) was tested. Which growth did it give?
**A.** 98.9%

**Q.** For `O=C(/C=C/c1cccc(OCc2ccccc2)c1)c1nc2ccccc2[nH]1`, which growth is on record?
**A.** 5.75% (active)

**Q.** With `O=C(CSc1nnc(-c2c[nH]c3ccccc23)n1-c1ccccc1)Nc1ccc(C(=O)/C=C/c2ccc(Cl)cc2)cc1` as the compound, how does the growth read?
**A.** 66.8%

— PubChem BioAssay (NCI)
